“And” between values parts separate entries of the source, which are not always exact repeats. Identical values can stand only once. Inconclusive results are not listed. The source made the active and inactive calls. Unless noted, calls follow the shape of the dose curve; as a rule, active = well fitted curve in the direction sought with a large enough effect; inconclusive = small, poorly fitted or top-dose-only effect, or another doubt; inactive = no such curve, though single readings can be large; an effect the other way counts as inactive or inconclusive.
Key:
[1] = qHTS Assay for Lipid Storage Modulators (AID 1519; calls by dose curve; as to activity change, negative = inhibition: % is scaled to controls: 0 for no effect and ±100 for the full control effect); conditions: Drosophila S3 cells, BODIPY lipid droplet/cell ratio, laser cytometry, cells loaded with oleic acid
Outline: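 Cells seeded at 5,000 per well were treated with compounds over a concentration series and loaded with oleic acid (400 uM, as added). Lipid droplet fluorescence (488 nm excitation, 500-530 nm channel) was read by laser-scanning cytometry and normalized to 20 uM Triacsin C.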

[2] = molecular target: Alpha-galactosidase A (Homo sapiens) (UniProt P06280); experiment: Counterscreen for Glucocerebrosidase Inhibitors: qHTS Assay for Human alpha-Galactosidase at pH 4.5 (AID 992); also: 0% is about no effect
Outline: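 Quantitative HTS: compounds tested from 0.7 nM up to 77 uM against 2 nM enzyme with 80 uM 4-MU alpha-D-galactopyranoside. The 20 min room-temperature reaction is stopped with 1M NaOH/1M glycine, pH 10.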

[3] = molecular target: alpha-glucosidase (Oryza sativa, rice) (UniProt Q653V4); experiment: Counterscreen for Glucocerebrosidase Inhibitors: qHTS Assay for Rice alpha-Glucosidase at pH 5.0 (AID 997);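 also: 0% = full activity with enzyme and -100% = basal without enzyme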
Outline: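 Rice alpha-glucosidase (4 nM final) with 400 uM 4-methylumbelliferyl-alpha-D-glucopyranoside in citrate buffer pH 5.0, 20 min at room temperature, stopped at pH 10; fluorescence 365/440 nm, compounds 0.7 nM–77 uM, AC50 from Hill fits.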

[4] = Cell Viability - LYMP2-002 (AID 977);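 also: compound exposure lasted 24 h at 37 °C; plate controls were DMSO only for no effect and 92 µM tetraoctylammonium bromide for full effect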
Outline: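 Human lymphoblastoid LYMP2-002 cells, 2500 per well, exposed to compounds for 24 h at 37 C in complete medium; viability read as intracellular ATP by CellTiter-Glo luminescence, AC50 from Hill fits.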

[5] = Cell Viability - LYMP2-006 (AID 978); also: % is scaled to controls: 0 for no effect and ±100 for the full control effect; nearly all actives have a fitted effect of over 60% in size
Outline: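 Concentration-dependent loss of intracellular ATP in a human lymphoblastoid line after 24 hr treatment at 37 C was measured by CellTiter-Glo luminescence, with AC50 values obtained from standard Hill-equation modelling.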

[6] = Cell Viability - LYMP2-007 (AID 979);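 also: cells exposed to compound for 24 h before reading; 0% = DMSO only and the negative end = 92 µM tetraoctylammonium bromide; nearly all actives have a fitted effect of over 60% in size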
Outline: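 Human lymphoblastoid cells (2500/well) were plated in complete medium, incubated 5 hr at 37 C, then exposed to compounds for 24 hr at 37 C. Intracellular ATP was read by CellTiter-Glo luminescence after 30 min at room temperature; AC50 from Hill fits.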

[7] = Cell Viability - LYMP2-008 (AID 980); also: % is scaled to controls: 0 for no effect and ±100 for the full control effect; nearly all actives have a fitted effect of over 60% in size
Outline: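 Human lymphoblastoid cells (2500/well) were plated, held 5 hr at 37 C, then exposed to compounds for 24 hr at 37 C in complete medium. Intracellular ATP was read by CellTiter-Glo luminescence; AC50 from Hill-fitted concentration-response.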

[8] = Cell Viability - LYMP2-010 (AID 981); also: % is scaled to controls: 0 for no effect and ±100 for the full control effect; nearly all actives have a fitted effect of over 55% in size
Outline: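 Human lymphoblastoid LYMP2-010 cells (2500/well) were preincubated 5 hr at 37 C, then exposed to compounds for 24 hr at 37 C in complete medium. Intracellular ATP was measured by CellTiter-Glo luminescence after 30 min at room temperature; AC50 from Hill-fitted concentration-response.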

[9] = Cell Viability - LYMP2-012 (AID 982);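 also: cellular ATP by luciferase luminescence where a drop means cytotoxicity; cells exposed to compound for one day before reading; 0% = DMSO only and full loss = 92 µM tetraoctylammonium bromide; nearly all actives have a fitted effect of over 55% in size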
[10] = Cell Viability - LYMP2-014 (AID 983);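 also: plate controls were DMSO only for no effect and 92 µM tetraoctylammonium bromide for full effect; nearly all actives have a fitted effect of over 50% in size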
Outline: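 Human lymphoblastoid cells (2500/well) were pre-incubated 5 hr at 37 C, then exposed to compounds in complete medium for 24 hr at 37 C. Intracellular ATP was read by CellTiter-Glo luminescence after 30 min at room temperature; AC50 from Hill fits.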

[11] = Cell Viability - LYMP2-016 (AID 984); also: % is scaled to controls: 0 for no effect and ±100 for the full control effect; nearly all actives have a fitted effect of over 55% in size
Outline: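 Acute toxicity in a Coriell human lymphoblastoid line is scored as loss of intracellular ATP over 24 h of treatment in complete medium. CellTiter-Glo signal is fitted across concentrations with the Hill equation to give AC50.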

[12] = Cell Viability - LYMP2-018 (AID 985);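 also: compound exposure lasted 24 hr at 37 °C; plate controls were DMSO only for no effect and tetraoctylammonium bromide at 92 µM for full effect; nearly all actives have a fitted effect of over 50% in size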
Outline: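 Human lymphoblastoid cells (2500/well) were pre-incubated 5 hr at 37 C, then exposed to compounds for 24 hr at 37 C in complete medium. Viability was read as intracellular ATP by CellTiter-Glo luminescence; AC50 values came from Hill-equation fits.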

[13] = Cell Viability - LYMP2-020 (AID 986);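 also: plate controls were DMSO only for no effect and tetraoctylammonium bromide at 92 µM for full effect; nearly all actives have a fitted effect of over 55% in size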
Outline: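 Human lymphoblastoid cells, 2500/well, were pre-incubated 5 hr at 37 C, then exposed to compounds for 24 hr at 37 C in complete medium. Intracellular ATP was read by CellTiter-Glo luminescence, and AC50 was derived by Hill fitting of concentration-response data.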

[14] = Cell Viability - LYMP2-022 (AID 987)
Outline: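 Human lymphoblastoid cells, 2500/well, preincubated 5 hr at 37 C, then exposed to compounds over a concentration range for 24 hr at 37 C in complete medium. Viability read as intracellular ATP by CellTiter-Glo luminescence after 30 min at room temperature; AC50 from Hill fits.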

[15] = Cell Viability - LYMP2-024 (AID 988);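 also: plate controls were DMSO only for no effect and 92 µM tetraoctylammonium bromide for full effect; nearly all actives have a fitted effect of over 60% in size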
Outline: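 Human lymphoblastoid cells (2500/well) in complete medium were preincubated 5 hr at 37 C, then exposed to compounds for 24 hr at 37 C. Intracellular ATP was read by CellTiter-Glo luminescence; AC50 from Hill-equation fits of concentration-response data.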

[16] = Cell Viability - LYMP2-026 (AID 989); also: % is scaled to controls: 0 for no effect and ±100 for the full control effect; nearly all actives have a fitted effect of over 50% in size
Outline: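 Human lymphoblastoid cells (2500/well) in complete medium were preincubated 5 hr at 37 C, then exposed to compounds for 24 hr at 37 C. Cellular ATP was read by CellTiter-Glo luminescence; AC50 from Hill-equation fits of concentration-response data.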

[17] = Cell Viability - LYMP1-002 - Assay at 24 hr (AID 993); also: % is scaled to controls: 0 for no effect and ±100 for the full control effect
Outline: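 Human lymphoblastoid LYMP1-002 cells, 2500/well in complete medium, were treated with compounds for 24 h at 37 C; intracellular ATP was read by CellTiter-Glo luminescence. AC50 values came from Hill-equation fits of qHTS concentration-response data.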

[18] = Cell Viability - LYMP1-002 - Assay at 40 hr (AID 994)
Outline: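 Human lymphoblastoid cells, 2500/well in complete medium, were preincubated 5 hr at 37 C, then exposed to compounds for 40 hr at 37 C. Intracellular ATP was read by CellTiter-Glo luminescence after 30 min at room temperature; AC50 from Hill-equation fits.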

[19] = measured here: cell count channel max response
[20] = measured here: lipid channel max response

Chain of Alpha-galactosidase A (Homo sapiens) (P06280 whole entry, looked up): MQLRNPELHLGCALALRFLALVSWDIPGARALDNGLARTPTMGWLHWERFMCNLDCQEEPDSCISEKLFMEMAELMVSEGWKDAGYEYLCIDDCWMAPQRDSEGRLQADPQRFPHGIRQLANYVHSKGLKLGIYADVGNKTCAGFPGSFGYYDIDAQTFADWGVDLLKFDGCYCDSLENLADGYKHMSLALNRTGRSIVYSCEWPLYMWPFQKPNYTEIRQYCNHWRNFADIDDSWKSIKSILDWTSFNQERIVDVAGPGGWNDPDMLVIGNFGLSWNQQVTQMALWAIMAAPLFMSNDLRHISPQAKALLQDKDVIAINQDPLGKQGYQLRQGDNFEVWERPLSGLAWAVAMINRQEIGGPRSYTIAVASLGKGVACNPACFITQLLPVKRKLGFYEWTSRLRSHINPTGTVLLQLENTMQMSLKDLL

c1ccc(CC2=NCCN2)cc1
inactive: activity change, negative = inhibition ([1]; at 25.7 µM (top of the series)) 0.322% | activity change, negative = inhibition ([1]; at 57.5 µM (top of the series)) 2.41%
-4.35% and 15.7%: max response [1, 20]
-5.46% and 11.2%: max response [1, 19]

CN=C(N)NCCC[C@H](N)C(=O)O
inactive: outcome [2] | outcome [3] | activity change, negative = inhibition ([1]; at 57.5 µM (top of the series)) 0.0216%
-15.5%: max response [1, 20]
-14.9%: max response [1, 19]

CCN(CC)CCNC(=O)COc1ccc(OC)cc1
inactive: activity change, negative = inhibition ([1]; at 25.7 µM (top of the series)) -2.56% | activity change, negative = inhibition ([1]; at 57.5 µM (top of the series)) 3.31%
7.9% and 27.2%: max response [1, 19]
4.41% and 33.1%: max response [1, 20]

CCN1CCCC(OC(=O)C(c2ccccc2)c2ccccc2)C1 (stereo unspecified)
-5.03%: max response [1, 19]
inactive: activity change, negative = inhibition ([1]; at 57.5 µM (top of the series)) -10.7%
-14.3%: max response [1, 20]

CCOc1ccccc1C(N)=O
inactive: outcome [4] | outcome [5] | outcome [6] | outcome [7] | outcome [8] | outcome [9] | outcome [10] | outcome [11] | Potency [12] | Potency [13] | outcome [14] | Potency [15] | outcome [16] | outcome [17] | Potency [18]

CN(C)CCC[C@@]1(c2ccc(F)cc2)OCc2cc(C#N)ccc21
4.25% and 5%: max response [1, 20]
inactive: outcome [2] | outcome [3] | activity change, negative = inhibition ([1]; at 57.5 µM (top of the series)) 0.0614% and -1.76%
5.54% and 6.49%: max response [1, 19]

COc1cc([C@H]2Oc3cc([C@H]4Oc5cc(O)cc(O)c5C(=O)[C@@H]4O)ccc3O[C@@H]2CO)ccc1O
inactive: outcome [4] | outcome [5] | outcome [6] | outcome [7] | outcome [8] | outcome [9] | outcome [10] | outcome [11] | Potency [12] | Potency [13] | outcome [14] | Potency [15] | outcome [16] | outcome [17] | Potency [18]
